# Screening results (PubChem)
# Most compounds without a hit are left out; they make up all but 6.9% or so of the library.
# Giardia killer – Small Molecules that selectively kill Giardia lamblia: qHTS. AID 540267, 2011. activity change, % at 7.66 µM, hits read low. 340,000 tested, 0.15% active. Giardia lamblia trophozoite viability; in the data active = activity change below about -80%; inconclusive = between about -30% and that limit;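 also: parasites exposed to compound for two days anaerobically before the ATP read; % is scaled to controls: 0 for no effect and ±100 for the full control effect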
#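 Luminescence from cellular ATP indicates surviving trophozoites (100 cells/well) following 48 hrs anaerobic compound treatment at 37 deg C; signal develops 15-30 min at room temperature.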
# Vif-A3G inh – qHTS for Inhibitors of Vif-A3G Interactions: qHTS; DNA dC->dU-editing enzyme APOBEC-3G (Homo sapiens), Q9HC16; HeLa A3G-eYFP + Vif (tagged APOBEC3G with the HIV-1 protein that degrades it), YFP fluorescence, overnight; Potency, µM (highest dose often 46.1 µM), for inactives: at the top dose activity, negative = active, actives largely listed as inhibitors; 410,000 tested, 0.076% active; AID 602310, 2012; also: potency is read from the fitted curve at half-maximal effect; % is scaled to controls: 0 for no effect and ±100 for the full control effect; nearly all actives have a fitted effect of over 60% in size
# Target sequence (Q9HC16 whole entry, looked up): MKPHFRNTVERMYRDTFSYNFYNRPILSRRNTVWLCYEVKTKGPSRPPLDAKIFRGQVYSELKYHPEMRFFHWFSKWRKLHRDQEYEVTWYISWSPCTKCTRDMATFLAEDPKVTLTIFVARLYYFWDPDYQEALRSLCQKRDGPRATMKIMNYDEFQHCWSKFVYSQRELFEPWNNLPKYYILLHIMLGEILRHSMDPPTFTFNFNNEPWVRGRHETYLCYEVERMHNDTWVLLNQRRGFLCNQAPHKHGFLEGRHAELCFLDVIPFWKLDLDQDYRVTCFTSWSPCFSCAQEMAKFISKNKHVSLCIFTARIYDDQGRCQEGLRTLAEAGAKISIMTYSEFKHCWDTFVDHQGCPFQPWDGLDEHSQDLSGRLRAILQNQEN
#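 Read-out is eYFP fluorescence (Ex 488/Em 500-530) from Vif-expressing HeLa A3G-eYFP cells; more signal means A3G escaped Vif-mediated degradation. Cells plated overnight, compound pinned in, incubated overnight at 37 deg C.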
# SW480 rerep – A quantitative high throughput screen for small molecules that induce DNA re-replication in SW480 colon adenocarcinoma cells. SW480 DNA re-replication, Hoechst DNA content imaging, 48 h. Potency, µM (titrated, usually from 46.1 µM), without a hit: top-dose re-replication activation, usual class: activators. 340,000 tested, 1.8% active; also: potency is read from the fitted curve at half-maximal effect; % of control where 0% means no effect; nearly all actives have a fitted effect of over 55% in size
#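 Image-based DNA-content assay: after two days of treatment, nuclei were labelled with the DNA dye Hoechst and imaged, and hits were compounds raising the count of nuclei showing high fluorescence intensity.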
# Vif-A3F inh – qHTS for Inhibitors of Vif-A3F Interactions: qHTS; HeLa A3F-eYFP + Vif (tagged APOBEC3F with the HIV-1 protein that degrades it), YFP fluorescence increase; Potency, µM (titrated, usually from 46.1 µM), without a hit: at the highest dose activity, negative = active; 390,000 tested, 0.2% active; also: potency is read from the fitted curve at half-maximal effect; % of control where 0% means no effect; nearly all actives have a fitted effect of over 65% in size
#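 HeLa cells stably expressing A3F-eYFP plus Vif, plated and incubated overnight at 37 deg C, then exposed to compounds overnight at 37 deg C. Blocked degradation read as raised yellow fluorescence (Ex 488/Em 500-530).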
# IL1B secr inh – qHTS for Inhibitors of Inflammasome Signaling: IL-1-beta AlphaLISA Primary Screen; 360,000 tested, 4.7% active; activity change, % at 57.5 µM; THP-1 LPS/ATP IL-1B secretion, AlphaLISA, 16 h; hits give low values; AID 743279, 2014; in the data active = activity change below about -50%; inconclusive = mostly about -30% to -49%; also: % is scaled to controls: 0 for no effect and ±100 for the full control effect
#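 Secreted IL-1B measured by AlphaLISA bead assay after 16 h compound exposure of THP-1 cells; compounds (final up to 57.5 uM) added 1 h before LPS (250 ng/mL) and ATP (1.25 mM) stimulation; lower signal means less secretion.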
# MCF10A rerep – A quantitative high throughput screen for small molecules that induce DNA re-replication in MCF 10a normal breast cells. AID 624296, 2012. Potency, µM (doses to about 46.1 µM), for inactives: top-dose activity, positive = re-replication, actives largely listed as activators. 350,000 tested, 2.9% active. MCF 10A DNA re-replication, Hoechst nuclear intensity, 48 h; also: potency is read from the fitted curve at half-maximal effect; % of control where 0% means no effect; nearly all actives have a fitted effect of over 50% in size
# The depositor's hits bear a star; ? = inconclusive; . = no result given. Unless noted, calls follow the shape of the dose curve; as a rule, active = well fitted curve in the direction sought with a large enough effect; inconclusive = small, poorly fitted or top-dose-only effect, or another doubt; inactive = no such curve, though single readings can be large; an effect the other way counts as inactive or inconclusive.
SMILES,Giardia killer,Vif-A3G inh,SW480 rerep,Vif-A3F inh,IL1B secr inh,MCF10A rerep
CC(C)Oc1ccc(C(=O)NC2(C(F)(F)F)NC(=O)N(CCCc3ccccc3)C2=O)cc1 (configuration not stated),1.0,-11.8%,?,-7.9%,-63.9*,13.8%
COc1ccc(-c2cccc(NS(=O)(=O)c3cccc([N+](=O)[O-])c3)c2)nn1,?,3.7%,?,6.8%,9.8,-17.4%
O=C(Nc1cccc(-c2cccc(Cl)c2)c1)C1CCN(Cc2ccc(CO)o2)CC1,-10.8,-2.8%,?,-10.4%,-81.0*,17.3%
O=C(Nc1nc(-c2cc(Cl)sc2Cl)cs1)c1ccc(Br)s1,8.4,1.4%,-7.0%,-2.0%,-26.8,?
Cc1ccc(Cl)cc1-n1ncc2c(Nc3cccc(C)c3C)ncnc21,.,-1.3%,.,-6.9%,.,.
CN(C)C(=O)C#Cc1ccccc1,9.7,0.6%,-11.4%,14.0%,-9.8,-4.1%
CCc1ccc(Sc2cc(C(=O)NCc3ccccc3OC)c3ccccc3n2)cc1,.,-1.7%,.,2.2%,.,.
CC(=O)Nc1ccc(/C=C(\C#N)C(=O)NC2CCCCC2C)cc1 (configuration not stated),-8.2,-5.7%,3.5%,-3.6%,?,?
CCOc1ccc(NC(=O)Cn2c(=O)c(CNc3ccc(CC)cc3)cc3cc4c(cc32)OCO4)cc1,.,-3.6%,.,-1.3%,.,.
CCc1noc(C)c1C(=O)NNC(=O)c1cc(OC)cc(OC)c1,7.6,12.8%,-16.6%,3.4%,2.1,-1.3%
CCSc1nsc(NC(=O)Nc2ccccc2Cl)n1,-19.2,-1.8%,18.5%,1.5%,-77.6*,?
FC(F)(F)c1nc2ccccc2n2c(-c3ccc(Cl)cc3Cl)nnc12,5.6,-1.5%,?,-26.3%,-4.0,25.6%
COc1cc(OC)c(C(=O)NCc2nc(-c3ccccc3)no2)cc1OC,.,1.8%,.,0.5%,.,.
COc1ccc(C2C=C3CNS(=O)(=O)C3CC2OC(=O)c2cccs2)cc1 (configuration not stated),2.6,-20.3%,.,.,.,.
COc1ccc(COc2cc(-c3cccc(OC)c3)nc3ccc(N)cc23)cc1,-8.6,?,1.46µM*,-0.2%,14.4,0.731µM*
O=S(=O)(Nc1cccc2c1CCCC2)c1ccc(Cl)cc1,-1.7,-7.3%,-77.1%,-19.1%,?,16.4µM*
Clc1ccc(C2=NN(c3ccccc3)C(c3ccco3)C2)cc1 (configuration not stated),25.2,0.5%,3.66µM*,-0.4%,7.5,0.731µM*
c1ccc(CN2CCN(CCOCCOc3ccc4c(c3)CCC4)CC2)cc1,7.7,2.9%,?,3.6%,-59.5*,?
c1coc(CNc2nc(NCc3ccco3)c3ccccc3n2)c1,.,-24.2%,.,.,.,.
Cc1ccc2nc(N/N=C/c3ccccc3C#N)nc(-c3ccccc3)c2c1,43.3,1.3%,?,1.4%,-73.2*,13µM*
CCSc1nc2ccccc2n1C(=O)/C=C/c1ccc(OC)c(OC)c1,19.9,?,5.8µM*,1.1%,-102.5*,4.11µM*
COc1ccc(OC)c(NC(=O)c2cc(-c3cc(Cl)ccc3O)n[nH]2)c1,0.1,-15.9%,?,1.4%,?,14.6µM*
CCCCCCCn1c(=O)c(C(=O)OC)c(N)c2ccccc21,2.7,-5.9%,-0.4%,-2.8%,-58.8*,0.3%
CCN1CCN(CCNC(=O)c2ccc(/C=C3\Sc4ccccc4N(Cc4ccccc4F)C3=O)cc2)CC1,21.7,-8.4%,18.4µM*,-4.2%,30.0,13µM*
CO/N=C/C(NC(=O)c1ccc(C(F)(F)F)cc1)C(=O)OC (configuration not stated),7.9,-0.2%,-7.5%,9.9%,-11.3,-0.2%
C/C(=N/NS(=O)(=O)c1ccc(Cl)cc1)c1ccncc1,6.6,6.0%,-26.1%,0.1%,-1.1,-22.5%
